About 79,000 compounds went through this panel and 15% of them were active in at least one assay; those are over-represented in the sample as a whole. Unmarked numbers belong to inactive results. Activity calls are given as the source filed them. No stated cut-off is given here; in the data, active means growth inhibition above about 70%; inactive means the rest.
Columns and labels:
[1] = NCI Yeast Anticancer Drug Screen. Data for the rad50 strain (AID 155);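 further: 0% = growth of vehicle-only cultures of the same strain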; conditions: S. cerevisiae rad50 strain growth inhibition; at 50.0 µM; active compounds read high
In short: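 Readout: growth inhibition relative to vehicle-treated cultures. Compound exposure was carried out in a genetically defined yeast strain deficient in DNA damage repair.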

[2] = NCI Yeast Anticancer Drug Screen. Data for the mec2-1 strain (AID 157); conditions: S. cerevisiae mec2-1 strain, at 50.0 µM, active compounds read high
In short: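 Test agents were screened against the mec2-1 yeast strain, with defined DNA repair or cell cycle alteration. Growth was scored as inhibition against vehicle-only controls.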

[3] = NCI Yeast Anticancer Drug Screen. Data for the sgs1 mgt1 strain (AID 161);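 further: 0% = growth of cultures given vehicle only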; conditions: S. cerevisiae sgs1 mgt1 strain, at 50.0 µM, active compounds read high
In short: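 Test agents were incubated with a DNA-repair-mutant yeast strain. Growth was then read and compared against vehicle-treated controls.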

[4] = NCI Yeast Anticancer Drug Screen. Data for the cln2 rad14 strain (AID 165);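 further: 0% = growth equal to vehicle treated cultures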; conditions: S. cerevisiae cln2 rad14 strain, at 50.0 µM, active compounds read high
In short: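 Growth of compound-exposed yeast (cln2 rad14 genotype) measured and expressed as inhibition relative to vehicle.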

[5] = NCI Yeast Anticancer Drug Screen. Data for the bub3 strain (AID 167); conditions: S. cerevisiae bub3 mutant strain, at 50.0 µM, active compounds read high
In short: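 Readout: yeast growth inhibition, expressed relative to vehicle-only wells. The test organism is a mutant strain from a panel with lesions in DNA repair or checkpoint genes.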

[6] = NCI Yeast Anticancer Drug Screen. Data for the mlh1 rad18 strain (AID 175); conditions: S. cerevisiae mlh1 rad18 strain growth inhibition; at 50.0 µM; active compounds read high
In short: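 In this whole-cell yeast screen, a strain with altered DNA damage repair is challenged with compound, and its growth is measured against matched vehicle-treated controls.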

Row | Compound | growth inhibition [1] [%] | growth inhibition [2] [%] | growth inhibition [3] | growth inhibition [4] | growth inhibition [5] | growth inhibition [6]
1 | C/C(CC(=O)Nc1ccc([N+](=O)[O-])cc1)=N/N=C(N)N | -4.25 | -16 | -8.6% | 17.1% | -10.8% | 2.6%
2 | O=C1CSC(c2cccc(Cl)c2)N1CCN1C(=O)CSC1c1cccc(Cl)c1 (stereo unspecified) | -14.6 | 9 | -2.55% | -20.8% | 2.75% | -6.6%
3 | CC1C=CC(C(N)C(=O)O)O1 (stereo unspecified) | -9.9 | -17.6 | -13.1% | -0.7% | -5.35% | -9.85%
4 | CCNC1C2(CCCCC2)NC(=O)C12CCCCC2 (stereo unspecified) | -43.4 | -10.9 | -1.1% | 12.1% | -7.05% | 2.65%
5 | O=C(O)CCc1c[nH]c(=S)[nH]1 | 10 | 3.75 | -5.85% | -11.6% | -1.7% | -1.7%
6 | N#Cc1cc([N+](=O)[O-])ccc1NC(=O)C(=O)C(C(=O)/C=C/c1ccccc1)C1OC(=O)c2ccccc21 (stereo unspecified) | -1.05 | -15.9 | -41.2% | 5.55% | -15.2% | 8.95%
7 | O=C(Nc1nc(C23CC4CC(CC(C4)C2)C3)cs1)c1cc2ccc(O)cc2oc1=O | 0.7 | 15.8 | 3.55% | 21.9% | 0.2% | -16.6%
8 | CC(=O)CCC(=O)C(=[N+]=[N-])S(=O)(=O)c1ccccc1 | -15.6 | -0.2 | -26.1% | 2.85% | -9.7% | -9.2%
9 | CCOC(=O)CCC1(C)OCC(O)CO1 (stereo unspecified) (tested in a mixture with another compound) | -11.1 | -5.25 | -5.6% | -2.85% | -16.6% | -25.8%
10 | CCC(=O)[CH-]C(=O)CC.CCC(=O)[CH-]C(=O)CC.[Cu+2] | 10.9 | -1.9 | 10.2% | -39.4% | -17.6% | 0%
11 | C=CCn1c(=S)sc2ccccc21 | 14.8 | 13.3 | 12.8% | 17.7% | -7.65% | -1.95%
12 | CCC(CC)COC(=O)c1ccccc1 | 0.95 | -7.05 | -3.75% | -14.8% | 17.2% | -0.75%
13 | C=C(Cl)C(Cl)(CBr)CCC(Cl)C(C)C (stereo unspecified) | 65 | 15.5 | 85.2% (active) | 73.7% (active) | 75.6% (active) | 72% (active)
14 | O=c1[nH]c2c(Cl)cccc2c2ccccc12 | 40.5 | 18.9 | -7.45% | -18.1% | -17.9% | 14.3%
15 | CCCCCN(CCCCC)C(=O)C(C)C | -4.45 | 7.8 | 4.6% | -30.1% | -2% | 5.8%
16 | O=C(Cc1cccc2c(=O)cc(-c3ccccc3)oc12)OCCN1CCOCC1 | 18.9 | 31.4 | 0.95% | 7.4% | 26.9% | 29.4%
17 | O=C1CCCCCCN1 | 8.9 | -33.4 | 1.5% | 16.6% | -17.2% | 12.6%
18 | C#CCn1cc(F)c(=O)n(CC#C)c1=O | -50.2 | -30.8 | -4.55% | -33.9% | -0.05% | -2.05%
19 | Cc1cc(=O)[nH]c2nc(N)ccc12 | -9.5 | -8.25 | 11.7% | -24.9% | 7.8% | -18.9%
20 | NC(=O)NCCSC1CCCCC1O (stereo unspecified) | -23.1 | -35 | -28.4% | 3.1% | -64.5% | 6.45%
21 | CCOC(=O)/C(=C\c1ccc(N(C)C)cc1)c1nc2ccccc2[nH]1 | 38 | 21.6 | 47.1% | 13.1% | 40.5% | -2.75%

From PubChem BioAssay (NCI)
